Sampled rows, rich in hits. Any-hit rate of the full collection: about 2%.
ARNT TACC3 PPI = ARNT/TACC3 interaction disruption. Q9Y6A5. inhibition, % at 9.99 µM. AlphaScreen His-ARNT PAS-B/GST-TACC3 binding, luminescence; TACC3 fragment carries E629A point mutation. AID 623870. 0.66% of 390,000 active;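 active = mean inhibition of replicates at least 50% and at least half of replicates each reaching 50%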;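 also: 0% = complete ARNT plus TACC3 wells and 100% = ARNT alone without TACC3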
Neddyl block = cullin neddylation inhibition. P61081+Q13564. TR-FRET cullin neddylation, biochemical. inhibition, % at 25 µM. 0.58% of 360,000 active. AID 651699; in the data active = inhibition above about 36%
NadD block = blocks S. aureus nicotinate mononucleotide adenylyltransferase. purified NadD enzyme, colorimetric absorbance read-out. inhibition, % at 20 µM. 0.78% of 360,000 active. AID 602399; in the data active = inhibition above about 26%
DAGLB inh = diacylglycerol lipase beta (human) inhibition | Q8NCG7 | inhibition, % at 5.17 µM | AID 504411 | 0.059% of 340,000 active | HEK293T DAGLB membrane lysate, EnzChek fluorogenic substrate; in the data active = inhibition above about 34%;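 also: 0% = enzyme with vehicle and 100% = wells lacking enzyme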
Target sequence (Q8NCG7 whole entry, looked up): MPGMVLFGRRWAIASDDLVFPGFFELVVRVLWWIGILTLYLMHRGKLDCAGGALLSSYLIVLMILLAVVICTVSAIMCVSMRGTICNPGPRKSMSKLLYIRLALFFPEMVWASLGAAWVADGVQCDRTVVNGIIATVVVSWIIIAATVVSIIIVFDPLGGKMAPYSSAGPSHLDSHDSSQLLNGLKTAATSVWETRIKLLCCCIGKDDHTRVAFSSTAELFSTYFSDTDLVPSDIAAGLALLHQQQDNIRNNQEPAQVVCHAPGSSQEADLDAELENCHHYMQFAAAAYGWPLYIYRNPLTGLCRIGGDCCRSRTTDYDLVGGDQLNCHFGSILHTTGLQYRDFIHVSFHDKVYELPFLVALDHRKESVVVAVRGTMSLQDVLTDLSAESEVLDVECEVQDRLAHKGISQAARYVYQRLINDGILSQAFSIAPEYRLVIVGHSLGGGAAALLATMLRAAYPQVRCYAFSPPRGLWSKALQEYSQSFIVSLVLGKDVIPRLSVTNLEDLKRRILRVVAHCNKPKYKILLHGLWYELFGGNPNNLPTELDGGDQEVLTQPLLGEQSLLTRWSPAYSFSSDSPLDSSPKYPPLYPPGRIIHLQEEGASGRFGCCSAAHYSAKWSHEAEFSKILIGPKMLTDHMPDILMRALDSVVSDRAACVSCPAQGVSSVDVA
HGIII-sPLA2 inh = Blocks human group III sPLA2 activity; inhibition, % at 12.2 µM; Q9NZ20; QFRET BODIPY PC-A2 liposome hydrolysis, fluorescence; 0.56% of 370,000 active; AID 743126;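 active = inhibition above mean plus 3 SD of compounds lying within the high and low control bounds, cut at about 19% in these data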;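 also: 0% = median of test compound wells and 100% = no enzyme DMSO wells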
Neddyl inh conf = confirmation of human cullin neddylation inhibitors; shares compounds with Neddyl block; TR-FRET cullin neddylation biochemical assay; calls only at 25 µM; 13% of 1,800 active; in the data active = inhibition above about 40%;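 also: neddylation substrate is the cullin 1 ring ligase complex with SKP2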
Starred values were filed as active, the others as inactive; i = inactive; · = no result shown; + = active, no number.

SMILES	ARNT TACC3 PPI	Neddyl block	NadD block	DAGLB inh	HGIII-sPLA2 inh	Neddyl inh conf
COc1cc(Br)cc(/C=N/NC(=O)Cc2ccccc2)c1O	4	65*	9	2	-10	i
C=CCn1c(-c2ccc(OC)cc2)csc1=Nc1c(C)n(C)n(-c2ccccc2)c1=O	15	2	-1	0	7	·
COCCSc1nc(N)c2c3c(sc2n1)CN(C)CC3	5	43*	0	-2	-7	i
Cn1c(=O)c2cc3ccccc3nc2n(C)c1=O	-3	48*	-2	0	6	+
CN(C)C(=O)CCC(=O)N1CCCC(C(=O)c2ccc3c4c(cccc24)CC3)C1 (configuration not stated)	0	41*	0	-2	-1	i
O=C(C[C@H]1CC[C@@H](NC(=O)C2CCC2)[C@@H](CO)O1)NCCCN1CCOCC1	-14	·	·	·	·	·
Cc1ccc(S(=O)(=O)NC(CC(C)C)C(=O)Oc2ccc3c4c(c(=O)oc3c2)CCC4)cc1 (configuration not stated)	-2	·	-7	-8	-13	·
CCc1ccc(OCc2n[nH]c(=S)n2Cc2ccccc2)cc1	·	-2	11	0	-1	·
CCOC(=O)N1CCN(C(=O)c2cccn3c(=O)c4sccc4nc23)CC1	-4	·	-7	0	5	·
O=C(C[n+]1ccccc1)N/N=C/c1cc(Br)cc(Br)c1O	64*	-1	-10	-1	·	·
CCc1ccc(-c2cc(C(=O)Nc3c(C)n(C)n(-c4ccccc4)c3=O)c3ccccc3n2)s1	6	41*	18	1	·	i
C[C@@H]1CCCCO[C@H](CN(C)C(=O)c2ccccc2)[C@@H](C)CN([C@@H](C)CO)C(=O)c2cc(NC(=O)Nc3ccc(F)cc3)ccc2O1	3	·	·	·	·	·
CC1Cn2c(nnc2-c2cc3ccccc3cc2O)S1 (configuration not stated)	36	44*	-4	0	-7	i
C[C@@H]1CCCCO[C@H](CN(C)C(=O)Nc2ccccc2)[C@@H](C)CN([C@@H](C)CO)C(=O)c2cc(NS(=O)(=O)c3ccc(F)cc3)ccc2O1	1	·	·	·	·	·
O=C(C[C@H]1CC[C@@H]2[C@H](COC[C@@H](O)CN2CCc2ccccc2)O1)NCc1ccc(F)cc1	-8	·	·	·	·	·
CC(C)(C)OC(=O)NCCCCCNC(=O)c1[nH]cnc1C(=O)Nc1cccc(Cl)c1	-3	2	0	3	2	·
Cc1c(C)c2ccc(OCC(=O)Nc3ccc(CN4CCOCC4)cc3)cc2oc1=O	-3	52*	-2	0	2	i
Cn1nc([N+](=O)[O-])nc1Sc1cccc2cccnc12	63*	-23	3	0	4	·
CC(=O)NCCc1nc2ccccc2[nH]1	-5	5	1	0	2	·
O=c1c(Cl)c(N/N=C/c2ccc(Cl)cc2)cnn1-c1ccccc1	·	42*	1	2	-5	i
CCOc1ccc2[nH]c(C(=O)N/N=C/c3ccc(OC)cc3)cc2c1	-5	34	-4	0	-12	·
Cc1nc2scc(C)n2c(=O)c1S(=O)(=O)NCC1CCN(Cc2ccc(Cl)cc2)CC1	3	45*	-3	1	-8	i
Cc1noc(C)c1NC(=O)Nc1ccc2c(c1)C(=O)N([C@@H](C)CO)C[C@H](C)[C@H](CN(C)Cc1ccc3c(c1)OCO3)O2	-5	·	·	·	·	·
CCCCC(=O)NC(=S)NNC(=O)CCc1ccccc1	29*	-2	0	2	3	·
CC(C)Oc1ccc(C2CC(=O)N(c3cccc(/C=C/C(=O)O)c3)C2=O)cc1 (configuration not stated)	+	-13	0	2	-4	·
SMILES	ARNT TACC3 PPI	Neddyl block	NadD block	DAGLB inh	HGIII-sPLA2 inh	Neddyl inh conf
O=C(O)[C@@H]1Cc2c([nH]c3ccccc23)C2CCC(=O)N21 (some centres not stated)	-2	52*	-2	0	-1	i
Cc1ccc(C(=O)N/C(=C\c2ccc(-c3ccccc3[N+](=O)[O-])o2)C(=O)NCCCN(C)C)cc1	·	10	-8	-1	-8	·
Cc1oc(/C=N/NC(=O)CC2(C)OCCO2)cc1Br	-2	-18	-7	-1	-2	·
CCCn1c(SCc2nc(N)nc(N3CCCCC3)n2)nc2c1c(=O)n(C)c(=O)n2C	-5	0	-8	-3	-4	·
COc1ccc(/C=C/C(=O)NC(=S)NNC(=O)c2cnccn2)cc1	61*	59*	-3	3	6	·
Cc1ccc(O)c(/C=N/NC(=O)CN2CCCC2)c1	66*	46*	-3	0	3	i
O=C(O)c1ccc(N/N=C/c2cn(Cc3ccc(F)cc3)c3ccccc23)cc1	9	46*	18	5	-22	·
CNC[C@H]1Oc2ccc(NC(=O)Nc3cccc4ccccc34)cc2CC(=O)N([C@H](C)CO)C[C@@H]1C	-1	·	·	·	·	·
C[C@H](NC(=O)C[C@H]1CC[C@@H](NC(=O)C2CCC2)[C@H](CO)O1)c1ccccc1	6	·	·	·	·	·
CN(C)C(=O)[C@H]1[C@H](CO)[C@H]2Cn3c(ccc(-c4ccccc4F)c3=O)[C@H]2N1C(=O)c1cnccn1	-13	·	·	·	·	·
COc1cc(C(=O)NNC(=S)NC(=O)c2ccc(F)cc2)cc(OC)c1OC	18	35*	-4	0	18	i
CC(=NNc1nc2ccccc2s1)c1ccncn1	70*	-24	2	1	6	·
O=C(Nc1ccc2c(c1)C(=O)NC2=O)c1cccc(C(F)(F)F)c1	-22	40*	-5	-3	-1	i
COc1ccccc1C(=O)Nc1ccc2c(c1)OC[C@H](C)N(C(C)=O)C[C@H](C)[C@@H](OC)CN(C)C2=O	-4	·	·	·	·	·
O=C(O)CCN1C(=O)/C(=C\c2ccc(-c3nc4ccccc4s3)o2)SC1=S	67*	-41	25	2	·	·
OC1CCN(c2c3c(nc4cc(-c5ccc(Cl)cc5)nn24)CCC3)CC1	11	40*	10	-1	-5	i
S=c1[nH]c2ccc(Cl)cc2s1	·	-3	-4	0	12	·
C[C@@H]1CCCCO[C@H](CN(C)C(=O)NC2CCCCC2)[C@H](C)CN([C@H](C)CO)C(=O)c2cc(NC(=O)Nc3ccc(C(F)(F)F)cc3)ccc2O1	0	·	·	·	·	·
Cc1cc(=O)oc2cc(OCC(=O)N3CC(=O)Nc4ccccc43)c(Cl)cc12	-5	40*	-2	2	-6	i

High-throughput results (PubChem BioAssay)
